# Measurements: PubChem BioAssay AID720690 (Broad Institute, 2013)
# Potency and affinity values are given separately. Calls of active or inactive are those of the source.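 Rule for the calls: active = every repeat run showing a signal drop whose fitted half-maximal concentration is at most twice the top tested concentration; inconclusive = repeat runs disagree, or flat partial drop, or poor fit; inactive = the rest.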
# Assay: general mammalian cell viability loss – activator set, cherry-pick, cytotoxicity control for miR-122 modulator project, dose response (AID 720690)
# Conditions: HEK293T viability, CellTiter-Glo luminescence, 48 h; series mostly up to 26 µM
row,Compound,outcome
1,CN1C[C@@H]2[C@H](c3ccccc31)[C@@H](CO)N2C(=O)Nc1ccccc1,inactive
2,COc1cc(-c2nnc3sc(C4CCCCC4)nn23)cc(OC)c1OC,inactive
3,CCCNC(=O)Nc1ccc2c(c1)C(=O)N(C)[C@@H]1CC[C@H](CC(=O)NCC3CCCCC3)O[C@H]1CO2,inactive
4,CC(C)C(=O)Nc1ccc2c(c1)C(=O)N(C)[C@@H]1CC[C@H](CC(=O)O)O[C@H]1CO2,inactive
5,CC(C)C(=O)Nc1ccc2c(c1)C(=O)N(C)[C@@H]1CC[C@@H](CC(=O)NCCc3ccccc3)O[C@H]1CO2,inactive
6,C/C=C/c1ccc([C@@H]2[C@@H](CO)N(Cc3ccccn3)[C@H]2CNC(=O)CC)cc1,inactive
7,Nc1nc(Cl)nc2c1ncn2[C@H]1C[C@H](O)[C@@H](CO)O1,inactive
8,COc1cccc(NC(=O)Nc2ccc3c(c2)C(=O)N(C)C[C@@H](OC)[C@@H](C)CN[C@H](C)CO3)c1,inactive
9,NC(=O)c1cn(-c2ccccc2)nc1-c1cc2ccccc2oc1=O,inactive
10,OC(c1cc(C(F)(F)F)nc2c(Cl)cc(Cl)cc12)C1CCCCN1 (stereo not given),inactive
11,C[C@@H]1CN([C@H](C)CO)S(=O)(=O)c2ccc(C3=CCCCC3)cc2O[C@@H]1CN(C)C(=O)Nc1ccc2c(c1)OCO2,inactive
12,CCCNC(=O)C[C@H]1CC[C@H]2[C@H](COc3ccc(NC(=O)c4ccc(C(F)(F)F)cc4)cc3C(=O)N2C)O1,inactive
13,C[C@@H]1CN([C@H](C)CO)S(=O)(=O)c2ccc(C3=CCCC3)cc2O[C@@H]1CN(C)C(=O)Cc1ccncc1,inactive
14,COc1ccccc1C#Cc1ccc([C@H]2[C@@H](CO)N3CCCCN(CCC(F)(F)F)C[C@H]23)cc1,inactive
15,CCS(=O)(=O)Nc1ccc2c(c1)C(=O)N(C)[C@@H]1CC[C@@H](CC(=O)NCCCN3CCOCC3)O[C@@H]1CO2,inactive
16,COC(=O)C[C@H]1CC[C@H]2[C@H](COc3ccc(NC(=O)c4cccc(F)c4)cc3C(=O)N2C)O1,inactive
17,CO[C@@H]1CN(C)C(=O)c2cc(NC(=O)Nc3ccc(Cl)c(Cl)c3)ccc2OC[C@H](C)NC[C@H]1C,inactive
18,N#Cc1c(N)nc2c(c1-c1cccs1)CCCC2,inactive
19,C[C@@H]1CCCCO[C@H](CN(C)CC2CCCCC2)[C@H](C)CN([C@H](C)CO)C(=O)c2cc(NC(=O)Nc3ccc4c(c3)OCO4)ccc2O1,inactive
20,CC(C)C(=O)Nc1ccc2c(c1)C(=O)N(C)[C@H]1CC[C@H](CC(=O)Nc3cccc(F)c3)O[C@@H]1CO2,inactive

row,Compound,outcome
1,COc1cc(N)c(Cl)cc1NC(=O)c1ccccc1,inactive
2,O=C(C1CCOCC1)N1C[C@H]2[C@@H](c3ccccc31)[C@@H](CO)N2Cc1ccccc1,inactive
3,CN1C(=O)c2cc(NC(=O)c3cccc(F)c3)ccc2OC[C@H]2O[C@H](CC(=O)NC3CCC3)CC[C@@H]21,inactive
4,COCC(=O)Nc1ccc2c(c1)C(=O)N(C)[C@H]1CC[C@@H](CC(=O)NCCCN(C)C)O[C@H]1CO2,inactive
5,C[C@@H]1CN([C@@H](C)CO)S(=O)(=O)c2ccc(-c3ccc(C(=O)N(C)C)cc3)cc2O[C@@H]1CN(C)C(=O)C1CCC1,inactive
6,COCC(=O)N(C)C[C@H]1Oc2cc(-c3ccc(C#N)cc3)ccc2S(=O)(=O)N([C@@H](C)CO)C[C@H]1C,inactive
7,CCOc1ccc(NC(=S)N(CCCN2CCCC2)Cc2cccn2Cc2ccc(Cl)cc2)cc1,inactive
8,CCC(=O)N1C[C@H]2[C@@H](c3ccccc31)[C@H](CO)N2C(=O)Nc1ccccc1F,inactive
9,Cc1noc(C)c1NC(=O)Nc1ccc2c(c1)C(=O)N(C)[C@@H]1CC[C@H](CC(=O)N[C@H]3CCN(Cc4ccccc4)C3)O[C@H]1CO2,inactive
10,CN1C(=O)c2cc(NC(=O)c3cccs3)ccc2OC[C@H]2O[C@H](CC(=O)NCCN3CCCCC3)CC[C@H]21,inactive
11,CCNC(=O)C[C@@H]1CC[C@@H]2[C@H](COc3ccc(NC(=O)Nc4cccc(Cl)c4)cc3C(=O)N2C)O1,inactive
12,O=C(CC(F)(F)F)N1C[C@@H]2[C@H](c3ccccc31)[C@@H](CO)N2C(=O)C1CCCC1,inactive
13,COc1cccc(NC(=O)C[C@@H]2CC[C@@H]3[C@@H](COc4ccc(NS(=O)(=O)c5cccc(F)c5)cc4C(=O)N3C)O2)c1,inactive
14,CCCC(=O)Nc1ccc2c(c1)C(=O)N(C)[C@@H]1CC[C@H](CC(=O)NCC(F)(F)F)O[C@H]1CO2,inactive
15,O=C(CNCCC1=CCCCC1)Nc1ccccc1N1CCCCCC1,inactive
16,O=C(NCC(c1cccnc1)N1CCOCC1)NC1CCCCC1 (stereo not given),inactive
17,CN1C(=O)c2cc(NC(=O)C3CC3)ccc2OC[C@@H]2O[C@H](CC(=O)NCCN3CCCC3)CC[C@H]21,inactive
18,CC(=O)N(C[C@@H]1N[C@@H](CO)[C@H]1c1ccc(-c2ccccc2)cc1)C(C)C,inactive
19,CCS(=O)(=O)Nc1ccc2c(c1)C(=O)N(C)[C@H]1CC[C@H](CC(=O)NCCCN3CCOCC3)O[C@H]1CO2,inactive
20,CC(=O)Nc1ccc(S(=O)(=O)Nc2ccc(S(=O)(=O)Nc3nc(C)cc(C)n3)cc2)cc1,inactive
